CtBP-E1A inh = blocks the CtBP interaction with E1A | AlphaScreen GST-E1A/His-CtBP binding, 1536-well; active compounds read low | activity change, % (test concentration not listed) | 0.49% of 340,000 active
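In 5 uL wells, 23 nL compound meets equimolar GST-E1A and His-CtBP (5X stock 125 nM each) for 2 h, 37 °C. Beads (5X, 50 ug/mL) then 1 h, 37 °C, dark.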
CCT modulator = changes cytosolic chaperonin activity | purified chaperonin ATPase assay, HTRF ADP detection, 30 min | activity change, % (concentration not given with the values), hits read low | 0.3% of 360,000 active | AID 651819; in the data active = activity change below about -30%
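ATPase activity: ADP formed was measured by HTRF Transcreener (665/615 nm ratio) after 30 min at 37 deg C with 10 uM ATP. Compounds screened at one 76 uM concentration against 40 or 20 nM TRiC in Tris pH 7.4/KCl/MgCl2/DTT buffer.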
Six1-Eya2 blk = inhibitors of human Six1/Eya2 interaction | Q15475+O00167 | AlphaScreen GST-Six1/His-Eya2 binding, biochemical; active compounds read low | activity change, % (test concentration not listed) | 0.56% of 360,000 active
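Compounds are tested against tagged Six1 and Eya2 proteins bridged by glutathione donor and nickel acceptor beads; after a one-hour incubation at 37 °C without light, AlphaScreen emission is recorded.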
Akt phos inh = Akt phosphorylation inhibition. Neuro2A IGF-stimulated pAkt S473 HTRF, 20 min; active compounds read low. 0.32% of 360,000 active. AID 651550. activity change, % for hits at 50 µM; in the data active = activity change below about -80%; inconclusive = mostly about -51% to -80%
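Neuro2A cells (4,500/well, DMEM with 0.5% FBS) were treated with compound at a single 50 µM final concentration, stimulated with 6 nM IGF for 20 min at 37 °C, and lysed. Phospho-Akt Ser473 was read by HTRF as 665/615 ratio ×10^4.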
Each line names hits and unclear results; the compound was inactive in the other large screens. Compounds with a hit are over-represented: about 1.2% of the library has one in this group of screens. Rule as the data show it, unless noted: active = activity change below about -65%; inconclusive = mostly about -30% to -63%; inactive = weaker than that.

CCC(C)(C)NC(=O)c1ccc2c(c1)N(CC(=O)OC)C(=O)C(C)(C)O2	none
COc1ccc(N/C=C/c2nc(SC)nnc2C)cc1	CtBP-E1A inh -85, Six1-Eya2 blk -72
CN(CC(=O)Nc1ccccc1Cl)C(=O)CN1C(=O)C2CC=CCC2C1=O (stereo not given)	none
O=C1CC(c2c[nH]c3ccccc23)C(=O)N1c1ccccc1 (stereo not given)	none
COc1ccc(OC)c(NC(=O)CSc2nnc(C3CCCCC3)n2-c2ccccc2)c1	Akt phos inh -111%
COc1cccc2c(SCC(=O)N/N=C/c3ccc(O)c(O)c3)cc(C)nc12	CtBP-E1A inh -74.3, Six1-Eya2 blk -71.3
CCCc1[nH]nc2c1C1(C(=O)N(CC)c3ccccc31)C(C#N)=C(N)O2 (stereo not given)	Akt phos inh -110%
O=C(O)Cc1ccccc1C(=O)O	none
CCCNC(=O)C1(C)CCCN(Cc2ccc(C(=O)OCC)o2)C1 (stereo not given)	none
Nc1ccc2nc(CN3CCOCC3)[nH]c2c1	CCT modulator -36
O=S(=O)(O)c1cc(O)c2c(O)c(N=Nc3cc(Cl)ccc3O)c(S(=O)(=O)O)cc2c1	CtBP-E1A inh -95, Six1-Eya2 blk -75
Cn1c(CNC(=O)C2CCCCC2)cc2ccccc21	none (no result: CtBP-E1A inh)
CCN(CC)c1ccc(/C=N/Nc2ccc(C)cc2)c(O)c1	CtBP-E1A inh inconclusive, Six1-Eya2 blk inconclusive
COc1ccc(C)cc1NC(=O)CSc1nnc(-c2ccco2)n1N	none
C[C@H](CO)N1C[C@H](C)[C@@H](CN(C)Cc2ccncc2)Oc2c(cccc2N(C)C)C1=O	none
COc1ccc2c(Cl)c(C(=O)N/N=C/c3ccncc3)sc2c1	none
N#Cc1ccc(CSc2ccccn2)c(Cl)c1	none
COc1ccc(C(=O)Nc2nc3ccc(OC)cc3s2)cc1	CtBP-E1A inh -72.3, Six1-Eya2 blk inconclusive
Cc1cc(-c2nnc3n2N=C(c2ccc(-c4ccccc4)cc2)CS3)n[nH]1	CtBP-E1A inh -69, Six1-Eya2 blk -72
CCCCNC(=O)Cc1coc2ccc3ccccc3c12	Akt phos inh -109.7%
O=C(Nc1ccc(Cl)cc1)c1ccc(-n2cccn2)c([N+](=O)[O-])c1	none
O=C(CN1CCSCC1)N/N=C/c1ccccc1F	Akt phos inh -98%
Cc1cc(NC(=O)CCCC(=O)OCC(F)(F)C(F)F)cc(C)c1C(=O)O	Akt phos inh -112%
COc1cccc(-c2nnc(SCC(=O)Nc3cc(C)ccc3OC)n2N)c1	Akt phos inh -119%
CC1=C(SCCC#N)S/C(=C2\SC(C)=C(SCCC#N)S2)S1	Six1-Eya2 blk -78.0
Cn1c(N)c(C(=O)COC(=O)C2CCCC2)c(=O)n(C)c1=O	none
Cc1ccccc1NC1=C/C(=N\S(=O)(=O)c2cccs2)c2ccccc2C1=O	CtBP-E1A inh -85, Six1-Eya2 blk -84
CS(=O)(=O)CCC(C(=O)O)N1C(=O)c2ccc(Oc3ccc(Cl)cc3)cc2C1=O (stereo not given)	none
COc1ccccc1N=Nc1ccc(O)c2ncccc12	Six1-Eya2 blk -70 (no result: CtBP-E1A inh)
Cc1[nH]c2ccc(C(=O)NC3CCC(C)CC3)cc2c1C (stereo not given)	CCT modulator -62 (no result: CtBP-E1A inh, Akt phos inh)
CC(=O)NC1C(=O)N=C(SCC(=O)Nc2ccc(C(F)(F)F)cc2Cl)NC1=O (stereo not given)	CCT modulator -53.3 (no result: CtBP-E1A inh)
CCc1cccc(CC)c1NC(=O)CSc1nnc(C2CC2)n1C	none
Cc1cccc(NC(=O)Cn2nnc3ccccc32)c1	none
COc1cn(-c2ccccc2)nc1C(=O)OCC(=O)Nc1ccc(C)c(C)c1	none
CCc1ccc(-c2ccc(SCC(=O)NC3CCCC3)nn2)cc1	none
COc1ccc(C(=O)N/N=C(\C)c2ccccn2)cc1OC	CtBP-E1A inh -93.2, Six1-Eya2 blk -89.3
CCOC(=O)N/N=C/c1ccc(N(CC)CC)cc1O	none
COc1ccccc1C(CNc1ncccc1[N+](=O)[O-])N(C)C (stereo not given)	none
C=CCNc1nc(NCc2ccc(N(C)C)cc2)c2sc(-c3ccccc3)cc2n1	CtBP-E1A inh -77, Six1-Eya2 blk -73
O=C(OCCOCCN=C1NS(=O)(=O)c2ccccc21)c1ccncc1	Akt phos inh -106.7%
CCOC(=O)c1sc(NC(=O)CCC(=O)O)nc1C	none
c1ccc(-c2nc(-c3ccncc3)n[nH]2)nc1	Six1-Eya2 blk -89.5
COc1ccccc1CCNS(=O)(=O)CCNC(=O)c1ccc2c(c1)OCO2	none
C=CCNC(=S)NNc1nc(N2CCCC2)nc(N2CCCC2)n1	CCT modulator -54 (no result: CtBP-E1A inh)
COc1cccc(N2C(=O)CC(c3c[nH]c4ccccc34)C2=O)c1 (stereo not given)	Akt phos inh -102%
CNc1cncc(-c2cccc(C(C)=O)c2)n1	none
COc1ccccc1C(=O)N/C(=C\c1cn(C)c2ccccc12)C(=O)NCCCN1CCOCC1	none (no result: CtBP-E1A inh, Akt phos inh)
Cc1cc(=O)[nH]c(NN=Cc2cc(Br)ccc2O)n1	CtBP-E1A inh -94, Six1-Eya2 blk -89
